Measured values from a collection of fitness landscapes (doi:10.1126/science.1257360).
In all, about 140,000 sequences were measured (“enrichment ratio after two sorts for PhoP signalling”: median about 0, highest 2% from about 11 on). The sample as a whole holds a higher share of the highest values than the screen did.

B1: PhoQ; a variant is named by its letters at X, in order, P23837 (parent)
chain: MKKLLRLFFPLSLRVRFLLATAAVVLVLSLAYGMVALIGYSVSFDKTTFRLLRGESNLFYTLAKWENNKLHVELPENIDKQSPTMTLIYDENGQLLWAQRDVPWLMKMIQPDWLKSNGFHEIEADVNDTSLLLSGDHSIQQQLQEVREDDDDAEMTHSVAVNVYPATSRMPKLTIVVVDTIPVELKSSYMVWSWFIYVLSANLLLVIPLLWVAAWWSLRPIEALAKEVRELEEHNRELLNPATTRELTSLVRNLNRLLKSERERYDKYRTTLTDLTHSLKTPLXXLQXXLRSLRSEKMSVSDAEPVMLEQISRISQQIGYYLHRASMRGGTLLSRELHPVAPLLDNLTSALNKVYQRKGVNISLDISPEISFVGEQNDFVEVMGNVLDNACKYCLEFVEISARQTDEHLYIVVEDDGPGIPLSKREVIFDRGQRVDTLRPGQGVGLAVAREITEQYEGKIVAGESMLGGARMEVIFGRQHSAPKDE

Variants of: B1
Test: enrichment ratio after two sorts for PhoP signalling (ratio (wild type AVST 3.29)); higher = more functional
Conditions: with PhoP (E. coli)

Variant	enrichment ratio
ERYW	≤ 0.25
TEFV	8.47
FYGK	≤ 0.25
FRYA	≤ 0.25
WKER	≤ 0.25
FREH	≤ 0.25
EDQF	≤ 0.25
PKWA	≤ 0.25
MNPT	≤ 0.25
WRCA	≤ 0.25
GWPN	≤ 0.25
AETS	20.8
AETE	8.78
AESF	14.8
AEHF	≤ 0.25
AETM	≤ 0.25
AERM	≤ 0.25
AETF	9.37
AEVM	46.8
AEDV	≤ 0.25
AETV	22.9
AEGM	≤ 0.25
AESK	≤ 0.25
RWWL	≤ 0.25

Variant	enrichment ratio
RSVA	≤ 0.25
ECQN	≤ 0.25
VEAF	≤ 0.25
AERL	≤ 0.25
AEPC	≤ 0.25
AEEL	≤ 0.25
AQQC	≤ 0.25
AEQC	16
AKQC	≤ 0.25
AEFW	≤ 0.25
AEKS	≤ 0.25
AEVL	17.5
AETW	11.3
AETQ	≤ 0.25
AESC	32.1
YVCN	≤ 0.25
DGHV	≤ 0.25
VIEF	≤ 0.25
WKPN	≤ 0.25
EKAV	≤ 0.25
YTCE	≤ 0.25
STCE	13.1
STCI	12.3
STHE	≤ 0.25

Variant	enrichment ratio
STPM	15.9
STCA	7.48
SRCK	≤ 0.25
SPPM	≤ 0.25
STCK	12.3
SRPM	≤ 0.25
YTCK	≤ 0.25
STCS	10.8
TPLS	≤ 0.25
QDRE	≤ 0.25
ICDP	≤ 0.25
QAMT	≤ 0.25
QYWL	≤ 0.25
FCIR	≤ 0.25
RNQK	≤ 0.25
LNAP	≤ 0.25
THWI	≤ 0.25
YKPH	≤ 0.25
VKLF	≤ 0.25
AGWK	≤ 0.25
HRMH	≤ 0.25
VECH	24.1
GMCH	16.1
GNCH	3.45

Variant	enrichment ratio
HECF	≤ 0.25
HECI	6.73
TEMH	134
HECH	12.7
NRMH	≤ 0.25
TCCH	7.95
GMMH	≤ 0.25
VFCH	≤ 0.25
GFPY	≤ 0.25
DYYD	≤ 0.25
EPTC	≤ 0.25
QQYH	≤ 0.25
QHTA	≤ 0.25
ETDE	≤ 0.25
QECH	≤ 0.25
YWCH	≤ 0.25
MECH	56.6
TECH	27.7
HVCH	≤ 0.25
DMCH	≤ 0.25
NECH	18
MFCH	≤ 0.25
HPCH	≤ 0.25
FIVW	≤ 0.25

Variant	enrichment ratio
MRRQ	≤ 0.25
KFHY	≤ 0.25
FGDH	≤ 0.25
EQSM	≤ 0.25
YMLV	0.756
NWGV	≤ 0.25
AFIT	≤ 0.25
IIPL	≤ 0.25
GNAH	≤ 0.25
GIAH	22.5
GITH	≤ 0.25
GIHW	≤ 0.25
GIGM	36.1
GNGW	≤ 0.25
GITM	10.3
GIYM	≤ 0.25
GIMM	17.3
GIWM	≤ 0.25
GNMM	0.333
GIGW	16
RCKT	≤ 0.25
KSCR	≤ 0.25
YPKK	≤ 0.25
TDMP	≤ 0.25

Variant	enrichment ratio
PKYN	≤ 0.25
IVYH	≤ 0.25
QMPA	≤ 0.25
LKRS	≤ 0.25
KQPM	≤ 0.25
RNQP	≤ 0.25
WSPR	≤ 0.25
NEWG	≤ 0.25
IPQP	≤ 0.25
MNPP	≤ 0.25
CSHW	≤ 0.25
PKLP	0.31
FDCK	≤ 0.25
KLPV	≤ 0.25
GIGG	≤ 0.25
GISA	13
GILT	3.61
GIMT	12.6
GNSA	2.7
GITF	18.4
GISR	≤ 0.25
GIMQ	11.4
GIHF	≤ 0.25
GNTF	≤ 0.25

Variant	enrichment ratio
GIGQ	≤ 0.25
GNMT	≤ 0.25
WKTM	≤ 0.25
RKLH	≤ 0.25
GFLH	≤ 0.25
TNCW	≤ 0.25
LAHQ	≤ 0.25
MIEG	≤ 0.25
RYNY	≤ 0.25
GILR	12.2
GNVV	5.22
GNLR	≤ 0.25
GIMC	17.3
GNAW	≤ 0.25
GIAW	21.6
GNMC	≤ 0.25
GYLR	≤ 0.25
GTMC	≤ 0.25
WIVV	≤ 0.25
GITD	≤ 0.25
GIVV	11.3
MDVY	≤ 0.25
LSLS	≤ 0.25
IAET	≤ 0.25

Variant	enrichment ratio
ECYK	≤ 0.25
KLTV	≤ 0.25
LQYA	≤ 0.25
LGNN	≤ 0.25
QGIH	≤ 0.25
EKVT	≤ 0.25
YIEP	≤ 0.25
HLIK	≤ 0.25
GITI	5.68
GIMG	8.1
GILG	12.3
GIAG	15.6
GNAG	0.269
GISK	4.87
GITK	16
GISS	13.5
GNSS	5.64
GITG	2.48
GNLG	5.07
GNTK	≤ 0.25
RNAN	≤ 0.25
KNTS	≤ 0.25
TMDQ	≤ 0.25
AWAD	≤ 0.25

Variant	enrichment ratio
RVNY	≤ 0.25
YHMP	≤ 0.25
AFVI	≤ 0.25
SYPA	≤ 0.25
GITA	7.39
GISM	18.4
GISF	8.06
GNAS	4.84
GIWI	≤ 0.25
GIYI	0.548
GNSM	10.6
GIAT	≤ 0.25
GNLQ	5.83
GILQ	17.5
GILA	11.3
GIAS	14.2
EYAS	≤ 0.25
LGCH	≤ 0.25
TLYV	0.293
LEIN	≤ 0.25
EYMV	≤ 0.25
RHQP	≤ 0.25
GIME	13.3
GICE	6.08

Variant	enrichment ratio
GNME	≤ 0.25
DICD	≤ 0.25
EHLY	≤ 0.25
FVVK	≤ 0.25
ASQM	2.47
ASGR	≤ 0.25
KSSF	≤ 0.25
ASSM	19.3
ASSF	11.3
VRSM	≤ 0.25
VGAL	0.829
GWCN	≤ 0.25
STML	13.4
SMML	14.5
HEML	≤ 0.25
NMML	≤ 0.25
SYML	0.252
SGML	17.4
SNML	15.9
KYML	≤ 0.25
SGEL	≤ 0.25
SWML	≤ 0.25
TIML	2.74
AVQL	≤ 0.25

Variant	enrichment ratio
YNMI	0.268
IVRK	≤ 0.25
TQMH	9.69
IKMM	≤ 0.25
WGHD	≤ 0.25
SQFI	≤ 0.25
RPFT	≤ 0.25
SIML	6.65
SRML	4.3
SPML	≤ 0.25
SAML	16.5
SCML	11.2
IIML	≤ 0.25
SAKL	≤ 0.25
SSML	23.6
SLML	7.15
HYKH	≤ 0.25
GCEP	≤ 0.25
RQGY	≤ 0.25
QGWN	16.6
QTWN	16.8
FFWN	≤ 0.25
QQNM	16.3
FTWN	≤ 0.25

Variant	enrichment ratio
QLWN	≤ 0.25
FVWN	≤ 0.25
IQNM	≤ 0.25
QQRM	≤ 0.25
QSQN	≤ 0.25
QTWI	3.53
QSWN	21.4
QVFE	≤ 0.25
EYFQ	≤ 0.25
FTGV	≤ 0.25
FFRA	≤ 0.25
LYHH	≤ 0.25
EIFG	≤ 0.25
NAWN	≤ 0.25
QRWL	≤ 0.25
MAWN	23.5
FCWL	≤ 0.25
FPWN	≤ 0.25
TPWN	≤ 0.25
MAWI	8.24
QQWN	13.8
QPWL	≤ 0.25
MAWL	12
KAWN	≤ 0.25

Variant	enrichment ratio
QSWL	11.6
YELN	2.61
KINA	≤ 0.25
IDLY	≤ 0.25
SGPA	≤ 0.25
TVIM	≤ 0.25
ALLC	1.19
SWSV	≤ 0.25
LKFM	≤ 0.25
FEFH	≤ 0.25
QQQL	≤ 0.25
QRWN	≤ 0.25
QQWL	11.7
QEYN	≤ 0.25
QQRL	≤ 0.25
QRYN	≤ 0.25
QIYN	20.5
QPWN	≤ 0.25
QIWN	27.2
QQEL	≤ 0.25
QQNL	14.9
QVWL	1.05
